S1P4 antagonist: antagonists of human S1P4 receptor; S1P4-expressing cells, antagonist mode, reporter read-out; inhibition, % at 4.98 µM; 220,000 compounds, 0.26% hits; AID 1510; in the data active = inhibition above about 29%;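 note: 0% = wells stimulated with agonist and 100% = vehicle wells without agonist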
S1P3 antagonist: blocks the human S1P3 receptor. CHO S1P3 NFAT-BLA reporter, FRET fluorescence, antagonist mode. AID 485. 170,000 compounds, 0.27% hits. inhibition, % at 4.98 µM;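 active = inhibition above the plate cutoff, the mean inhibition of test wells on that plate plus 3 SD, cut at about 28% in these data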;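 note: cells challenged with S1P at its EC80 of 0.8 µM; blue over green emission ratio from cleaved BLA substrate after 4 h stimulation; 0% = S1P-stimulated wells and 100% = unstimulated DMSO-only wells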
Target sequence (Q99500 whole entry, looked up): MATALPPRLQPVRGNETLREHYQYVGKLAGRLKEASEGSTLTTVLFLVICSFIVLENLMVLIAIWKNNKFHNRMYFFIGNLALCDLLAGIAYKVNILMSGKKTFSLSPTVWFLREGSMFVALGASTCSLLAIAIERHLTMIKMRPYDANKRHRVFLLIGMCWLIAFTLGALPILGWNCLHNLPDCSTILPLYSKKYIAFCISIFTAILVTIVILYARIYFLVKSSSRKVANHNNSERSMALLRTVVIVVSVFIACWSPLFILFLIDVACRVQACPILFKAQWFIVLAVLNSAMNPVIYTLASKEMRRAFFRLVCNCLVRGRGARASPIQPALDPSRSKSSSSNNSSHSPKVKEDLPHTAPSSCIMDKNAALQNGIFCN
p97 ATPase inh: inhibitors of human p97 ATPase; recombinant p97 ATPase, Kinase-Glo ATP luminescence, 3 h; P55072; 220,000 compounds, 0.42% hits; inhibition, % at 8 µM; in the data active = inhibition above about 15%;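 note: 0% = DMSO vehicle and 100% = wells lacking enzyme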
S1P4 agonist: agonists of human S1P4 receptor; 220,000 compounds, 0.35% hits; O95977; S1P4-expressing cell line, agonist reporter assay; activation, % at 4.98 µM; in the data active = activation above about 11%;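 note: 0% = DMSO vehicle and 100% = reference agonist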
UBC9 SUMO inh: blocks human SUMOylation mediated by UBC9; P63279; HTRF SUMOylation assay, SAE1/SAE2 + UBC9, in vitro; inhibition, % at 35 µM; 290,000 compounds, 0.36% hits; AID 2006; in the data active = inhibition above about 50%, passing the limit was not always enough
Target sequence (P63279 whole entry, looked up): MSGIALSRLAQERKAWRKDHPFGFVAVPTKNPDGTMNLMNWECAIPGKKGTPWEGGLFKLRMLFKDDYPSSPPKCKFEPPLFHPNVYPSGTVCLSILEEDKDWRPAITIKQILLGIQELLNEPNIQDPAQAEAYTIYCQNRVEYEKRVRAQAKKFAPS
DTT redox prof: compounds producing H2O2 with reducing agent – biochemical, NIH compound library profiling, artefact control for MLSCN library redox annotation, primary screen | DTT-dependent redox cycling H2O2, phenol red/HRP absorbance; 100% = 100 µM peroxide control, 0% = buffer | activation, % at 10 µM | 200,000 compounds, 0.03% hits;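 active = activation of at least 50% relative to the plate's high and low controls in the primary single-dose screen; inactive = activation below 50%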;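 note: compound incubated with DTT at 0.8 mM final as the reducing agent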
DTT redox conf: confirmation of DTT-dependent redox cycling H2O2 generators. EC50, µM. 60 compounds, 40% hits. shares compounds with DTT redox prof. AID 1234. phenol red-HRP absorbance;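 active = EC50 under a set limit for hydrogen peroxide production with the reducing agent DTT present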
p97 confirm: human p97 ATPase inhibition, confirmation. shares compounds with p97 ATPase inh. inhibition, % at 8 µM. 760 compounds, 44% hits. recombinant p97 ATPase, Kinase-Glo ATP luminescence;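 active = percent inhibition of p97 ATPase above a set limit, the primary screen's mean plus 3 SD, cut at about 15% in these data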;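 note: 0% = DMSO wells and 100% = wells lacking p97 protein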
* hit, by the source's call; ? = inconclusive; . = no result shown. Most compounds without a hit are left out; they make up all but 1.1% or so of the library.

SMILES	S1P4 antagonist	S1P3 antagonist	p97 ATPase inh	S1P4 agonist	UBC9 SUMO inh	DTT redox prof	p97 confirm	others
CN(CC(=O)NCCc1ccc(Cl)cc1)S(=O)(=O)c1ccc2c(c1)c(=O)n(C)c(=O)n2C	-13	.	2	1	-6	1	.
O=C1Nc2ccc(F)cc2C12OCCO2	.	.	.	.	-13	.	.
O=C(Oc1ccccc1C(=O)Nc1ccccc1)c1ccccc1Br	12	-20	23*	0	-3	0	30*
CC(C)(C)OC(=O)N/N=C/c1cccn1-c1ccc([N+](=O)[O-])cc1	9	-21	16*	0	12	.	13
COc1ccc(C(c2c(C)[nH]n(-c3ccccc3)c2=O)c2c(C)[nH]n(-c3ccccc3)c2=O)cc1OC	0	-3	30*	0	87	0	5
Cc1cc(Nc2nc3ccccc3nc2Cl)n(-c2ccccc2C)n1	-8	.	15*	-1	9	-4	11
Cc1cc(NCc2ccccc2)nc(-c2ccccc2O)n1	0	4	20*	1	12	-1	35*
Cc1ccc(C)n1Cc1ccc(C(=O)O)cc1	-1	.	28*	-2	6	1	12
Cc1ccc(N(CC(=O)NC2CCCC2)C(=O)CNC(=O)c2cccs2)c(C)c1	.	.	.	.	2	.	.
CN1CCC(N(C)CC(=O)Nc2cccc(Oc3ccccc3)c2)CC1	25	16	-3	0	19	-1	.
O=C(COC(=O)CNS(=O)(=O)/C=C/c1ccccc1)Nc1cccc2ccccc12	-9	-15	6	1	19	0	.
O=c1c(O)cccc2cc(O)c(O)c(O)c12	4	-7	38*	1	?	.	45*
O=C(c1nnsc1S(=O)(=O)c1ccc(Cl)cc1)N1CCOCC1	14	4	6	-2	0	-2	.
CCc1nnc(NS(=O)(=O)c2ccc(NC(=S)Nc3ccc(F)cc3)cc2)s1	-7	-6	17*	1	0	0	3
CCOc1cc(Br)ccc1S(=O)(=O)NCc1ccccc1	-5	.	-5	2	20	-8	.
CCN(C(=O)COC(=O)C1CCN(S(=O)(=O)c2c(Cl)cccc2Cl)CC1)C1CCCCC1	.	.	.	.	-1	.	.
Cn1c(-c2ccccc2)c(CCO)c2ccccc21	-9	-11	1	1	18	2	.
NC(=S)N/N=C/c1coc2ccc(O)cc2c1=O	3	0	15*	2	0	.	11
N=C1/C(=C/c2coc3ccccc3c2=O)C(=O)N=C2SC(c3ccco3)=NN12	-28	4	16*	0	18	.	19*
COc1ccc(CCNC(=O)c2cc3c(=O)n4ccccc4nc3n(Cc3ccco3)c2=N)cc1OC	.	.	.	.	17	.	.
CN(CCC#N)C(=O)CSc1nc2scc(-c3ccccc3)c2c(=O)[nH]1	9	-2	16*	2	8	0	9
Cc1ccc2nc(-c3ccccc3N)[nH]c2c1	-27	8	-25	1	34	0	.
COC(=O)C1CCN(C(=O)COc2ccc(Cl)cc2)CC1	-8	3	-4	3	12	0	.
CCOc1cc(/C=C2\C(=O)N(c3ccc(C(N)=O)cc3)N=C2C)ccc1OC(=O)c1cccs1	-1	.	12	0	83	1	.
CCn1nc(C)c(/C=N/NC(=S)Nc2ccc(Cl)cc2Cl)c1C	7	11	2	1	-14	1	.
SMILES	S1P4 antagonist	S1P3 antagonist	p97 ATPase inh	S1P4 agonist	UBC9 SUMO inh	DTT redox prof	p97 confirm	others
Cc1cccn2c(=O)c3cc(C(=O)NC4CCCC4)sc3nc12	.	.	.	.	28	.	.
CCc1ccc(N/C(SCc2ccccc2C)=C(/C#N)C(=O)NCc2ccco2)cc1	-24	.	-1	0	4	-3	.
O=C1S/C(=C\C=C\c2ccco2)C(=O)N1c1ccc(O)cc1	-14	-3	43*	-1	81	1	11
CC(=O)NCC(=O)OC(C(=O)c1ccccc1)c1ccc(Cl)cc1 (configuration not stated)	-11	-16	-5	0	13	-1	.
COc1ccccc1NC(=O)c1cc(S(=O)(=O)N2CCCC2)cn1C	.	.	.	.	-3	.	.
CCCCOc1ccc(C(=O)NNC(=O)C2C3C=CC(C3)C2C(=O)O)cc1 (configuration not stated)	.	.	.	.	3	.	.
Cc1ccc(/C=C/C2=Cc3c(sc(NC(=O)CSc4n[nH]c(N)n4)c3C#N)C(C)(C)C2)o1	2	4	19*	1	70*	3	22*
Cc1c(NS(=O)(=O)c2ccc(Br)s2)c(=O)n(-c2ccccc2)n1C	-11	5	1	0	6	2	.
CC(=O)Nc1cc(OC(C)=O)c2nonc2c1OC(C)=O	109*	54*	30*	-3	101*	113*	32*	DTT redox conf=7.8*
O=C(O)c1ccccc1C(=O)NCc1cccnc1	-5	-17	0	1	32	0	.
COc1ccc(C(C)=O)cc1COc1ccc(-n2cnnn2)cc1	-8	.	-1	2	28	1	.
Cc1cccc(C)c1NC(=O)CSCc1cccc(CSCC(=O)Nc2c(C)cccc2C)n1	10	.	16*	-1	-6	0	4
O=C1CSC(=S)N1c1ccc(F)cc1	.	.	.	.	21	.	.
Cc1ccc(-c2nc3c(c(=O)c4ccccc4n3C)c(=O)n2Cc2ccco2)cc1	-1	-12	48*	2	21	.	17*
O=S(=O)(Nc1c(S(=O)(=O)c2ccccc2)c2nc3ccccc3nc2n1C1CCCCC1)c1ccccc1	5	-15	20*	0	99*	95*	-1	DTT redox conf=12*
O=S(=O)(Nc1cc2nc3ccccc3nc2n1Cc1ccccc1)c1ccc(Cl)cc1	-2	9	31*	0	100	85*	43*	DTT redox conf=>50
C=CCn1c(NS(=O)(=O)c2ccccc2)c(S(=O)(=O)c2ccc(C)cc2)c2nc3ccccc3nc21	-13	4	31*	2	.	99*	29*	DTT redox conf=>50
O=C(CSc1nc2ccccc2s1)Nc1cc(S(=O)(=O)N2CCOCC2)ccc1O	6	-4	17*	1	-7	0	11
CCC(C)n1c(NC(=O)c2ccccc2)c(C#N)c2nc3ccccc3nc21 (configuration not stated)	7	.	27*	1	.	63*	4	DTT redox conf=>50
